Results published in PubChem BioAssay.

experiment: growth of efflux-deficient E. coli DRC39 – strain DRC39, OD650, 24 h, E. coli filamentation inducers, primary screen (AID 1178);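 also: growth measured as culture turbidity by optical density at 650 nm; test concentration not given here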; conditions: E. coli DRC39 acrAB, higher = more signal, called active from +8 up or from −8 down

z-score, inactive:
COC(=O)[C@@]1(Cc2ccc(F)cc2)[C@H]2c3cc(C(=O)N(C)C)n(CCc4ccc(O)c(O)c4)c3C[C@H]2CN1C(=O)c1ccccc1 -0.0718
CCOC(=O)C1=CC[C@@H](c2ccc(OC)cc2)N(S(=O)(=O)c2ccc(C)cc2)[C@H]1c1ccc(C)cc1 -0.346
[N-]=[N+]=NCc1ccccc1[C@@H]1OC(c2ccc(OCCCO)cc2)=N[C@]1(Cc1ccccc1N=[N+]=[N-])C(=O)O 2.32
COC(=O)[C@@]1(Cc2ccccc2)[C@H]2c3cc(C(=O)N(C)C)n(CCSC(=N)N)c3C[C@H]2CN1C(=O)c1ccccc1 -0.456
Cc1ccc(S[C@]2(C(=O)NC(C)C)CC(=O)N(C3CCCCC3)[C@@H]2c2ccc(CO)cc2I)cc1 0.384
COC(=O)C(CC#Cc1ccc2c(c1)[C@]1(C(=O)N2)[C@H](C(=O)N2CCc3cc(OC)c(OC)cc3C2)[C@H]2C(=O)O[C@H](c3ccccc3)[C@H](c3ccccc3)N2[C@@H]1c1ccccc1OCCO)C(=O)OC 0.154
C=CC[C@@]12N=C(c3ccc(OCCCO)cc3)O[C@@H]1c1ccccc1N(CCC)C2=O 0.215
CCC(CC)C(O)C1C=CC2C(=O)N(c3ccccc3)C(=O)C2N1Nc1ccccc1F (stereo unspecified) -0.551
C=C(COC)/C(=C/C[C@H](OC(C)=O)c1ccccc1OCCO)c1cc(C(=O)OC)ccc1OC -0.474
CN(C)CCCC[C@@H]1NC(=O)[C@@H]2C[C@H](C(=O)NCCCCCN)[C@H](c3cccc(OCCO)c3)N2C1=O 2.01
COC(=O)C[C@H]1O[C@@]2(C[C@@H]1[Si](C)(C)C)C(=O)N(C)c1ccccc12 2.3
NC(=O)N1C(=O)C2C(C1=O)C1C=C(CCCO)C2C(C2CC2)N1Cc1sc2ccccc2c1Cl (stereo unspecified) 0.718
CCOC(=O)C1=CCC(c2cc3ccccc3[nH]2)N(CCN2CC(C(=O)OCC)=CCC2c2cc3ccccc3[nH]2)C1 (stereo unspecified) 0.852
COCC(=C=CC[C@H](O)c1ccccc1OCCO)C[C@H](O)COCc1ccccc1 -0.348
COc1ccc([Si](C)(C)[C@@H]2[C@@H](CC(=O)N3CCC[C@H]3CO)O[C@]3(C(=O)N(Cc4ccc(N5CCOC5=O)cc4)c4ccccc43)[C@H]2C)cc1 0.0669
C=C(CCCC)C(=O)CC[C@H](OC(=O)c1ccccc1-c1ccccc1C(=O)O)c1ccc(OCCO)cc1 0.373
COC(=O)[C@@]1(Cc2ccc(F)cc2)[C@H]2c3cc(C(=O)N4CCCC4)n(Cc4ccccn4)c3C[C@H]2CN1C(=O)c1ccccc1 -0.81
O=C1NC(=O)C2C1C=CC(C(O)c1ccc([N+](=O)[O-])cc1)N2Nc1ccccn1 (stereo unspecified) -0.16
CCCC#C[Si](O[C@H](CC)c1cn(Cc2ccccc2)nn1)(C(C)C)C(C)C -0.393
COCCCNC(=O)[C@@]1(CCC(=O)OC(C)(C)C)COC(c2ccc(OCCCO)cc2)=N1 0.391
C=C(CCCC)/C(=C/C[C@H](OC(C)=O)c1cccc(OCCO)c1)c1cnc2ccccc2c1 0.5
CN(C)C(=O)[C@]1(Cc2ccccc2)N=C(c2ccc(OCCCO)cc2)O[C@@H]1c1ccccc1CN=[N+]=[N-] -0.348
Cc1ccc(S[C@]2(C(=O)NCc3ccccc3)CC(=O)N(Cc3ccccc3C(F)(F)F)[C@@H]2c2ccc(CO)cc2)cc1 0.57
CCCN1C(=O)[C@]2(CCC(=O)OC(C)(C)C)N=C(c3ccc(OCCCO)cc3)O[C@@H]2c2ccccc21 1.08
C[N+](C)(C)CCCC[C@@H]1NC(=O)[C@H]2C[C@@H](C(=O)NCCCCCNC(=O)CS)[C@@H](c3cccc(OCCO)c3)N2C1=O -0.133
CO[C@H]1O[C@H](CO)[C@@H](OC(=O)Nc2ccccc2-c2ccccc2)[C@H](OC(=O)Nc2ccccc2)[C@H]1OC(=O)Nc1ccccc1 1.15
CC(C)=C1C(=O)C(c2ccccc2)=C2CN3C(=O)N(CCc4ccccc4)C(=O)[C@]3(C)[C@H]21 -0.575
C[C@]1(C(=O)O)c2ccccc2C(=O)N(Cc2cc(F)cc(C(F)(F)F)c2)[C@H]1c1ccc(CO)cc1 0.434
CN(C)CCCNC(=O)[C@@]1(Cc2ccccc2I)c2ccccc2C(=O)N(C2CCCCC2)[C@H]1c1ccc(CO)cc1 0.675
C#CCN1[C@@H](Cc2ccccc2)C(=O)O[C@H](Cc2ccccc2)[C@@H]1/C=C/C1CC1 1.37
CCCc1cc2c(n1CCc1ccc(Cl)cc1)C(C)C1CN(C(=O)c3ccccc3)C(C)(C(=O)OC)C21 (stereo unspecified) -1.34
CN1C(=O)[C@@H]2[C@@H](CC(COc3ccccc3)=C3[C@@H](CCc4ccccc4)OB(O)C[C@@H]32)C1=O 0.0204
CC(C)(C)OC(=O)CC[C@]1(C(=O)NCC(O)CO)N=C(c2ccc(OCCCO)cc2)O[C@H]1c1ccccc1N=[N+]=[N-] (stereo partly specified) -0.0029
COc1ccc([Si](C)(C)[C@H]2[C@H](CC(=O)N3CCC[C@H]3CO)O[C@@]3(C(=O)N(Cc4ccc(N5CCCCC5=O)cc4)c4ccccc43)[C@@H]2C)cc1 -0.18
C=CCOC(=O)[C@H]1[C@@H]2C(=O)O[C@@H](c3ccccc3)[C@@H](c3ccccc3)N2[C@@H](c2ccc(OCCOC(=O)[C@@H]3C[C@@H]4C(=O)N[C@@H](CCCC[N+](C)(C)C)C(=O)N4[C@@H]3c3ccc(O)cc3)cc2)[C@]12C(=O)Nc1ccc(I)cc12 -1.46
O=C(NCc1ccc(F)cc1)[C@H]1C[C@H]2C(=O)N3CCC[C@H]3C(=O)N2[C@H]1c1ccc(O)cc1 0.639
